Bioassay records as filed in PubChem.
Only some compounds are listed: those with a hit (about 4.1% of all), similar ones and a draw of the others.
hgDAF-12 ag = hgDAF-12 agonism, primary luciferase screen; HEK293 GAL4-hgDAF12 UAS-luciferase reporter, agonist luminescence; normalized to butyrate control; activation, % at 6.8 µM; hit rate 1.8% among 370,000; AID 687014;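 active means activation above a cutoff set at the mean of all screened compounds plus 3 SD, cut at about 10% in these data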;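 further: 0% = DMSO wells and 100% = sodium butyrate wells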
ssDAF-12 act = activates DAF-12 receptor from parasite S. stercoralis | HEK293 ssDAF-12/GRIP1 lit1-tk-luc reporter, luminescence; % of 3 µM dafachronic acid response | activation, % at 6.8 µM | hit rate 1% among 370,000 | AID 652126;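 active means activation above the mean over all tested compounds plus 3 SD, cut at about 0.9% in these data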;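 further: 0% = DMSO-only wells and 100% = 3 µM delta7-dafachronic acid wells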
hcDAF-12 act = H. contortus DAF-12 activation, primary screen; HEK293 hcDAF-12 lit1-tk-luc reporter, luminescence; 0% DMSO, 100% Δ7-dafachronic acid; activation, % at 6.8 µM; hit rate 1.4% among 370,000; AID 652067;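 active means activation above the mean of all tested compounds plus 3 SD, cut at about 5.5% in these data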;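 further: 100% = response to 3 µM Δ7-dafachronic acid high control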
DAX1 inh-1 = DAX1 (NR0B1) inhibition, primary screen. AID 652010. HEK293T StAR-luciferase reporter, SF-1/DAX-1 repression relief. inhibition, % at 6.8 µM. hit rate 1.1% among 370,000;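 active means inhibition above the mean over all tested compounds plus 3 SD, cut at about 3.6% in these data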;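 further: 0% = DAX-1 cells with DMSO and 100% = cells lacking DAX-1 with DMSO; higher inhibition means more luminescence from relief of DAX-1 repression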
DAX1 inh-2 = inhibitors of human orphan nuclear receptor DAX1 (NR0B1); P51843; HEK293 Gal4-DAX1 luciferase reporter, luminescence; inhibition, % at 6.75 µM; hit rate 0.99% among 340,000;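 active means inhibition above the mean over all tested compounds plus 3 SD, cut at about 4.2% in these data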;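 further: 0% = DAX1-transfected cells with DMSO and 100% = empty-vector control cells with DMSO; inhibition shows as a rise in luminescence from relieved DAX1 repression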
Target sequence (P51843 207-470 limits assumed): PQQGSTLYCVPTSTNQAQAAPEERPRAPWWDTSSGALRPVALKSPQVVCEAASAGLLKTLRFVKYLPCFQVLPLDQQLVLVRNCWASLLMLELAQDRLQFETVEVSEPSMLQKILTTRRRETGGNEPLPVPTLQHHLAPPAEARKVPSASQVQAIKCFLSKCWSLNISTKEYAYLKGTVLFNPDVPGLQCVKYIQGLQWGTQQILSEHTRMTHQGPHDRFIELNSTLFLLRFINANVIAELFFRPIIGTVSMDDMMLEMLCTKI
Starred values were filed as active, the others as inactive.

N#CCC[C@H]1CC[C@]2(CCCN(C(=O)C3CCCCC3)C2)O1 was read as hgDAF-12 ag 2, ssDAF-12 act -1, hcDAF-12 act -1 and DAX1 inh-1 -1.
For O=C(Nc1ccccc1)c1nc[nH]c1C(=O)NCCNC(=O)c1[nH]cnc1C(=O)Nc1ccccc1 the results were hgDAF-12 ag -1, ssDAF-12 act -1, hcDAF-12 act 1, DAX1 inh-1 -2 and DAX1 inh-2 -1.
For Cc1ccccc1OCc1nc2ccccc2c(=O)n1/N=C/c1c[nH]c2ccccc12 the results were hgDAF-12 ag 0, ssDAF-12 act -1, hcDAF-12 act 2, DAX1 inh-1 1 and DAX1 inh-2 -1.
For CN1C(=O)[C@@](O)(c2cn(C)c3ccccc23)c2cc(F)ccc21 the results were hgDAF-12 ag -2, ssDAF-12 act 0, hcDAF-12 act 0 and DAX1 inh-1 0.
For COC(=O)[C@]12C[C@H](CC(=O)NCc3cccc4ccccc34)C(=O)N(Cc3ccco3)C1=C[C@H](C(C)C)O[C@@H]2C1CC1 the results were hgDAF-12 ag -2, ssDAF-12 act -1, hcDAF-12 act -2 and DAX1 inh-1 1.
Screening CCCCCn1nnnc1C1(C)Cn2nccc2C(=O)N1Cc1ccco1 (centres undefined) returned hgDAF-12 ag 2, ssDAF-12 act -1, hcDAF-12 act -2 and DAX1 inh-1 0.
`CCOc1cc(/C=C2/SC(=S)N(CC(=O)O)C2=O)ccc1OC(=O)c1cccs1` gave hgDAF-12 ag -4, ssDAF-12 act -1, hcDAF-12 act 0, DAX1 inh-1 -1 and DAX1 inh-2 5.2*.
For COc1ccc(C(=O)N/N=C(/C)c2cccc(NC(=O)c3ccccc3F)c2)cc1 the results were hgDAF-12 ag 6, ssDAF-12 act -1, hcDAF-12 act 3, DAX1 inh-1 1 and DAX1 inh-2 1.
For CCn1nc(C)c(Br)c1-c1nc(CS(=O)(=O)c2ccc(F)cc2)no1 the results were hgDAF-12 ag 0, ssDAF-12 act -1, hcDAF-12 act 0, DAX1 inh-1 0 and DAX1 inh-2 0.
For Cc1cccc2sc(NC(=O)c3ccc(Cl)s3)nc12 the results were hgDAF-12 ag 5, ssDAF-12 act 1.1*, hcDAF-12 act 2, DAX1 inh-1 0 and DAX1 inh-2 1.
For C/C(=N\NC(=O)c1ccc(C)cc1C)c1ccc2c(c1)OCO2 the results were hgDAF-12 ag 7, ssDAF-12 act 1.3*, hcDAF-12 act 2, DAX1 inh-1 1 and DAX1 inh-2 2.
For CCOC(=O)c1csc(NC(=O)C2CCCN(S(=O)(=O)c3ccc(Br)s3)C2)n1 (centres undefined) the results were hgDAF-12 ag -7, ssDAF-12 act -1, hcDAF-12 act -5 and DAX1 inh-1 -3.
`O=S(=O)(Nc1ccc2oc(-c3ccccc3)nc2c1)c1ccccc1` gave hgDAF-12 ag 3, ssDAF-12 act -2, hcDAF-12 act -1, DAX1 inh-1 0 and DAX1 inh-2 -2.
Screening CC(C)C(NS(=O)(=O)c1ccc2c(c1)oc(=O)n2C)C(=O)N1CCN(c2ccccc2F)CC1 (centres undefined) returned hgDAF-12 ag -1, ssDAF-12 act -1, hcDAF-12 act -1, DAX1 inh-1 -1 and DAX1 inh-2 4.8*.
For Cc1ccc(S(=O)(=O)NCC(=O)OCC(=O)Nc2ccccc2OC(F)F)cc1 the results were hgDAF-12 ag -1, ssDAF-12 act -1, hcDAF-12 act -1, DAX1 inh-1 0 and DAX1 inh-2 5.9*.
CCOC(=O)N1CCN(C(=O)COc2cc(=O)n(CC)c3ccccc23)CC1 was read as hgDAF-12 ag 0, ssDAF-12 act -1, hcDAF-12 act -1, DAX1 inh-1 0 and DAX1 inh-2 8.2*.
`NC1=NC(=O)/C(=C/C=C/c2cccs2)S1` gave hgDAF-12 ag 5, ssDAF-12 act 0, hcDAF-12 act 1, DAX1 inh-1 0 and DAX1 inh-2 4.8*.
`O=C(NCCc1ccc(Cl)cc1)C1CCCN1C(=O)Nc1ccc(F)cc1` (centres undefined) gave hgDAF-12 ag 1, ssDAF-12 act -2, hcDAF-12 act -1, DAX1 inh-1 0 and DAX1 inh-2 -1.
For CCn1c2ccccc2c2cc(C=NNC(=O)c3cc(-c4ccc(OC)cc4)n[nH]3)ccc21 the results were hgDAF-12 ag 0, ssDAF-12 act -1, hcDAF-12 act -3 and DAX1 inh-1 -1.
Screening COc1ccccc1NC(=O)CSc1nnc(-c2ccccc2)o1 returned hgDAF-12 ag 11*, ssDAF-12 act 0, hcDAF-12 act 3, DAX1 inh-1 5.4* and DAX1 inh-2 5.2*.
`COc1ccc(C2c3[nH]c4ccccc4c3CCN2C(=O)c2cn3ccccc3n2)c(F)c1` (centres undefined) gave hgDAF-12 ag 1, ssDAF-12 act 1.5*, hcDAF-12 act 4, DAX1 inh-1 0 and DAX1 inh-2 0.
Screening COc1ccc(C(=O)/C=C/c2cn(CC(O)CN3CCN(C)CC3)c3ccccc23)cc1OC (centres undefined) returned hgDAF-12 ag -2, ssDAF-12 act -1, hcDAF-12 act -1, DAX1 inh-1 -1 and DAX1 inh-2 5.0*.
`CCc1ccc(Nc2nnc(SCC(=O)N(C)C3CCS(=O)(=O)C3)s2)cc1` (centres undefined) gave hgDAF-12 ag 12*, ssDAF-12 act 0, hcDAF-12 act 1, DAX1 inh-1 2 and DAX1 inh-2 1.
For CC(C)(C)c1ccc(/C=C/C(=O)N2CCOCC2)cc1 the results were hgDAF-12 ag 10, ssDAF-12 act 0, hcDAF-12 act 4, DAX1 inh-1 2 and DAX1 inh-2 1.
For Cc1cccc(C2c3[nH]c4ccccc4c3CCN2C(=O)Cc2n[nH]c(C)n2)n1 (centres undefined) the results were hgDAF-12 ag 4, ssDAF-12 act 1.5*, hcDAF-12 act 3, DAX1 inh-1 1 and DAX1 inh-2 1.
O=C(Cn1cnc2ccccc2c1=O)N1CCN(S(=O)(=O)c2ccc(F)cc2)CC1 was read as hgDAF-12 ag -1, ssDAF-12 act -1, hcDAF-12 act 1, DAX1 inh-1 3.6* and DAX1 inh-2 0.
Cc1c(OCC(=O)N[C@@H](Cc2ccccc2)C(=O)O)ccc2c1oc(=O)c1ccccc12 was read as hgDAF-12 ag -2, ssDAF-12 act -1, hcDAF-12 act 0, DAX1 inh-1 0 and DAX1 inh-2 4.5*.
For COc1cccc2oc3ccc(C#Cc4ccccn4)cc3c(=O)c12 the results were hgDAF-12 ag 11*, ssDAF-12 act 0, hcDAF-12 act 3, DAX1 inh-1 3 and DAX1 inh-2 2.
`CC(C)c1ccc(NC(=O)Nc2nc(CN)cs2)cc1` gave hgDAF-12 ag 12*, ssDAF-12 act -1, hcDAF-12 act 1 and DAX1 inh-1 2.
For CC(C)OC(=O)CSc1nc2cc3c(cc2cc1C#N)OCO3 the results were hgDAF-12 ag 3, ssDAF-12 act -1, hcDAF-12 act -2, DAX1 inh-1 -1 and DAX1 inh-2 1.
`C[C@@H]1ON(C)[C@H]2C[C@H]3c4cc(-c5ccc6c(c5)OCO6)ccc4CCN3C[C@@H]12` gave hgDAF-12 ag 0, ssDAF-12 act 0, hcDAF-12 act -2 and DAX1 inh-1 0.
CC1CCCC=CC2CC(OC(=O)CN(C)C)CC2C(O)C=CC(=O)O1 (centres undefined) was read as hgDAF-12 ag -8, ssDAF-12 act -2, hcDAF-12 act -2, DAX1 inh-1 4.5* and DAX1 inh-2 -2.
